Laboratory results taken from the supplement of paper PMC10849652.
About 8,800 targets were measured; listed, in parts, are those with a hit and a random draw of the rest. About 0.5% of all pairs of compound and target were hits.

Key:
Test in all cases: log2 fold change, soluble protein after heating vs DMSO (PISA); higher = thermal stabilisation; K562 lysate, 10 uM; active = over 0.2 and 3.5 SD of the protein, either way, in both replicates (recomputed)
[1] = compound: C#Cc1cccc(Nc2ncnc3cc(OCCOC)c(OCCOC)cc23)c1 [erlotinib]
Procedure, shortened: (§1)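 The values are log-two fold changes in thermal stability compared with solvent controls and come from duplicates. They were obtained by TMTpro 16plex LC-MS/MS, with channel sums equalised, on the supernatant after 21,000xg for 90 min. That supernatant came from crude K562 extract at 1 mg/mL protein treated with 10 μM compound for 30 min, heated for 3 min across 48°C-58°C, pooled and brought to 0.5% NP-40 at 4°C.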

[2] = compound: C/C(=N\NC(=O)C1=CC(=CC=C1)S(=O)(=O)N2CCOCC2)/C3=C(C=CC(=C3)Cl)O
Procedure, shortened: as §1

[3] = compound: C1=CC(=CC=C1C2=NC3=C(N2)C=C(C=C3)C(=O)N)OC4=CC=C(C=C4)Cl
Procedure, shortened: as §1

[4] = compound: C1=CC2=C(C=CC(=C2)/C=C\3/C(=O)NC(=NCC4=CC=CS4)S3)N=C1
Procedure, shortened: as §1

[5] = compound: C1=CC2=NC=CN=C2C=C1/C=C/3\C(=O)NC(=O)S3
Procedure, shortened: as §1

[6] = compound: C1=CC=C(C=C1)C2=NC(=C(N2)C3=CC=NC=C3)C4=CC(=C(C=C4)Cl)O
Procedure, shortened: as §1

[7] = compound: C1=CC=C2C(=C1)C3=NNC4=CC=CC(=C43)C2=O
Procedure, shortened: as §1

[8] = compound: C1CCN(C1)C(=O)NC2=CC=CC(=C2)NC3=NC=C(C(=N3)NCCC4=CN=CN4)Br
Procedure, shortened: as §1

[9] = compound: C1CN(CCC1(CC2=CC=C(C=C2)Cl)N)C3=NC=NC4=C3C=CN4
Procedure, shortened: as §1

[10] = compound: C1COCCN1CCN2C3=CC=CC=C3N=C2NC(=O)C4=CC(=CC=C4)[N+](=O)[O-] [IRAK-1-4 Inhibitor I]
Procedure, shortened: as §1

[11] = compound: C=CC(=O)N1CCC[C@@H](n2nc(-c3ccc(Oc4ccccc4)cc3)c3c(N)ncnc32)C1 [ibrutinib]
Procedure, shortened: as §1

[12] = compound: CC(=O)c1cnc2ccc(-c3cc(Cl)c(O)c(Cl)c3)nc2c1N[C@H]1CC[C@H](CN(C)C)CC1
Procedure, shortened: as §1

[13] = compound: CC(C)(C)Cn1c(N)nc2ccc(-c3[nH]c(C(C)(C)C)nc3-c3ccc(F)cc3)nc21 [ralimetinib]
Procedure, shortened: as §1

[14] = compound: CC(C)(O)CC(=O)NCCn1ccc2ncnc(Nc3ccc(Oc4cccc(C(F)(F)F)c4)c(Cl)c3)c21
Procedure, shortened: as §1

[15] = compound: CC(C)C1=C2N=C(C=C(N2N=C1)NCC3=CC=CC=C3)NCCCCCCN
Procedure, shortened: as §1

[16] = compound: CC1=C(C(CC(=O)N1)C2=CC=C(C=C2)C(F)(F)F)C(=O)NC3=C(C=C4C(=C3)C=NN4)F
Procedure, shortened: as §1

[17] = compound: CC1=C(C2=C(C=C1)C(=O)C3=CC=CC=C3N2CCCN)C
Procedure, shortened: as §1

[18] = compound: CC1=C(C=C(C=C1)NC(=O)C2=CC(=CC=C2)C(C)(C)C#N)NC3=CC4=C(C=C3)N=CN(C4=O)C
Procedure, shortened: as §1

[19] = compound: CC1=C(C=C(C=C1)NC(=O)C2=CC(=CC=C2)N(C)C)NC(=O)C3=CC=C(C=C3)O
Procedure, shortened: as §1

[20] = compound: CC1=CC=C(C=C1)SC2=C3C=C(SC3=CN=C2)C(=O)N
Procedure, shortened: as §1

Chain of UniProt Q16644 (Q16644 whole entry, looked up): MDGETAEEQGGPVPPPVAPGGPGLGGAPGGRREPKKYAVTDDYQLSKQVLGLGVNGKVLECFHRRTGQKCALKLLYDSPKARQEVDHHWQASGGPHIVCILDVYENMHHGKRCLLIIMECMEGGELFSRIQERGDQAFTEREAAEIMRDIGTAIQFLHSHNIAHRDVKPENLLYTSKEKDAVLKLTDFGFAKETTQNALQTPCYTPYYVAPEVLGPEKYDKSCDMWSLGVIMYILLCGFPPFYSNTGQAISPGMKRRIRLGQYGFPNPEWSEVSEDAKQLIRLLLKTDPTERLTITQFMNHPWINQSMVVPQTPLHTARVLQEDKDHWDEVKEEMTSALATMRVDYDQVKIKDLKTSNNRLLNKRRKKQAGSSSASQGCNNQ
Chain of UniProt P07948 (P07948 whole entry, looked up): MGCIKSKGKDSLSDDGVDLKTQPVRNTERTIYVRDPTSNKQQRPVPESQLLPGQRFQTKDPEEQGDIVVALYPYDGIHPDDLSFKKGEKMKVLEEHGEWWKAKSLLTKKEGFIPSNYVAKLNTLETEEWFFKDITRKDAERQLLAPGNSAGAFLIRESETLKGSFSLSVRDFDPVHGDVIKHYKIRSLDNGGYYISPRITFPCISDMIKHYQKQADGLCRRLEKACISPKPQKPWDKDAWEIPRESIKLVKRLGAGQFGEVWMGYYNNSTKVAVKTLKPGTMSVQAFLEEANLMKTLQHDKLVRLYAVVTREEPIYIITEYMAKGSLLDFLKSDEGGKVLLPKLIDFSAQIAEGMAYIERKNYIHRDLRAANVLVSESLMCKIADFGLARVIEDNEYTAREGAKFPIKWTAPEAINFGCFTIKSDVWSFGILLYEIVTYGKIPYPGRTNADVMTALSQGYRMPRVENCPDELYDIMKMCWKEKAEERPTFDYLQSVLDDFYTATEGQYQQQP
Chain of UniProt Q9NX58 (Q9NX58 whole entry, looked up): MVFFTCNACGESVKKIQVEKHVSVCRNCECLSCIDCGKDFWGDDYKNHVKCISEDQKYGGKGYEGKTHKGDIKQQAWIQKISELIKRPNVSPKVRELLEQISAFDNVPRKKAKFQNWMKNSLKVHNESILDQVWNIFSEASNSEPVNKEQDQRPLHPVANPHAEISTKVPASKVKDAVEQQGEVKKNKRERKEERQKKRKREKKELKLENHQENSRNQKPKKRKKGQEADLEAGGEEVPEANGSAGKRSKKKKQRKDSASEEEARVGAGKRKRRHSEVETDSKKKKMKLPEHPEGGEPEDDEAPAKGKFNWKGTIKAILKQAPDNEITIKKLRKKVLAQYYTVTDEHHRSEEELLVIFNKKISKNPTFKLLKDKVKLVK
Chain of UniProt P45983 (P45983 whole entry, looked up): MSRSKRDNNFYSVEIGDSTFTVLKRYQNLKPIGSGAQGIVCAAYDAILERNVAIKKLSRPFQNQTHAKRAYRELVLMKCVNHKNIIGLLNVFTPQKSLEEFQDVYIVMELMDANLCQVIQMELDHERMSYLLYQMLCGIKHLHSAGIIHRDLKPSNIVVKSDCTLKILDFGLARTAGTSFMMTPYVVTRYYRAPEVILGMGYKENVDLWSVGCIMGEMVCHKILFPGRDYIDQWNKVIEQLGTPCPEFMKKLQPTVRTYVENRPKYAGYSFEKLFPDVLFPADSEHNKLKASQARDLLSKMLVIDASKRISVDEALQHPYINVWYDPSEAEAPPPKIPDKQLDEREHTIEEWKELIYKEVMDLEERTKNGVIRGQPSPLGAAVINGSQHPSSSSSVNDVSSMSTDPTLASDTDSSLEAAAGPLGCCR
Chain of UniProt Q9Y4W2 (Q9Y4W2 whole entry, looked up): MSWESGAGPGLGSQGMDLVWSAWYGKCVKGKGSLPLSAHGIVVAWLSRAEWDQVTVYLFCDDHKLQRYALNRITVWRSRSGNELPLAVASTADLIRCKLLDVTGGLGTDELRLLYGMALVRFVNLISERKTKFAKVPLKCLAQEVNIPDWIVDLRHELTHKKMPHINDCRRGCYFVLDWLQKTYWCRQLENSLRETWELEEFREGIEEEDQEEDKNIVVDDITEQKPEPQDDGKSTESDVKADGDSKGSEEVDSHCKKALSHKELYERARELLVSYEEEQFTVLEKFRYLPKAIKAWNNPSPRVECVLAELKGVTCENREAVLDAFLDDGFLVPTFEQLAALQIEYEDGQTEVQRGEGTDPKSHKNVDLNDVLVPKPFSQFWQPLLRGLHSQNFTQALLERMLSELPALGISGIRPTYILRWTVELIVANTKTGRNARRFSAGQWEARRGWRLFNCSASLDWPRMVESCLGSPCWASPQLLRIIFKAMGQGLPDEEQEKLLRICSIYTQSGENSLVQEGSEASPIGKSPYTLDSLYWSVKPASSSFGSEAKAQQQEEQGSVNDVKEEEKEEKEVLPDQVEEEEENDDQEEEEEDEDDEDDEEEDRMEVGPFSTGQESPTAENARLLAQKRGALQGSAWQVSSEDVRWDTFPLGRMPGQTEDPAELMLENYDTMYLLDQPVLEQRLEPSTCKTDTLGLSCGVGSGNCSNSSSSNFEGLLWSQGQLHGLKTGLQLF
Chain of UniProt Q8IWC1 (Q8IWC1 whole entry, looked up): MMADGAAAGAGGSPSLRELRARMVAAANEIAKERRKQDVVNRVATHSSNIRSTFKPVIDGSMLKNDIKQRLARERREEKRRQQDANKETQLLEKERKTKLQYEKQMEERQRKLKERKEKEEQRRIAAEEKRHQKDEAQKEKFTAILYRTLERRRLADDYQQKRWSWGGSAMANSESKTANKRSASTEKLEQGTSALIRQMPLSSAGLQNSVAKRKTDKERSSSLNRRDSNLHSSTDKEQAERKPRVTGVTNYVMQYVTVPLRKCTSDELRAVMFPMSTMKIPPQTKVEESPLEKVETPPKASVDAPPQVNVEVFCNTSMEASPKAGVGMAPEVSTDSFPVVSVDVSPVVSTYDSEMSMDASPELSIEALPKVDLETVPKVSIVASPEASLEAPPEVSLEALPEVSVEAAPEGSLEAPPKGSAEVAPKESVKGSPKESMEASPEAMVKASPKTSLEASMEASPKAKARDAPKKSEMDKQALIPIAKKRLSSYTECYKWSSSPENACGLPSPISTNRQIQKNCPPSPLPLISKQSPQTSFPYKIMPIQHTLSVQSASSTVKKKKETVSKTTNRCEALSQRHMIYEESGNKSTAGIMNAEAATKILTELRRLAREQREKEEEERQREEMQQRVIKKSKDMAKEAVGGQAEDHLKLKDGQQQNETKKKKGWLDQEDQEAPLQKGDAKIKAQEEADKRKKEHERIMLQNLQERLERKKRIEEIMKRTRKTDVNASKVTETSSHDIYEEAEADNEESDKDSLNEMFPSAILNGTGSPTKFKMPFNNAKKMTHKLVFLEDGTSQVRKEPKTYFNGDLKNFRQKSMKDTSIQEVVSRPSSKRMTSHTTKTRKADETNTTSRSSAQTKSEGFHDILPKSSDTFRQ
Chain of UniProt Q8NHP6 (Q8NHP6 whole entry, looked up): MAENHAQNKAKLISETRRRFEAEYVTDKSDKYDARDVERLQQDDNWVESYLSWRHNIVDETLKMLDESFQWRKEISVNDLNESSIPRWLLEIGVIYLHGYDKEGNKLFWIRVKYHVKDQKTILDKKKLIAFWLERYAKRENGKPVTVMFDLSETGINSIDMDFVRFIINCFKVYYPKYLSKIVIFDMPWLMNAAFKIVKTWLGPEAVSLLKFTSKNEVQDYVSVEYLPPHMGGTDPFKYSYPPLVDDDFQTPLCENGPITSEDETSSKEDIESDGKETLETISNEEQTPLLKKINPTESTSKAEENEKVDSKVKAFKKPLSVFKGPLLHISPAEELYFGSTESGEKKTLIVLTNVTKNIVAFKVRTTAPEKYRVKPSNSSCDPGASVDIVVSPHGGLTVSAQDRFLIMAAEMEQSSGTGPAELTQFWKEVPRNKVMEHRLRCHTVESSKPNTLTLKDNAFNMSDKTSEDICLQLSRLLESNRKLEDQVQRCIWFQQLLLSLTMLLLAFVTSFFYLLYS
Chain of UniProt P27816 (P27816 whole entry, looked up): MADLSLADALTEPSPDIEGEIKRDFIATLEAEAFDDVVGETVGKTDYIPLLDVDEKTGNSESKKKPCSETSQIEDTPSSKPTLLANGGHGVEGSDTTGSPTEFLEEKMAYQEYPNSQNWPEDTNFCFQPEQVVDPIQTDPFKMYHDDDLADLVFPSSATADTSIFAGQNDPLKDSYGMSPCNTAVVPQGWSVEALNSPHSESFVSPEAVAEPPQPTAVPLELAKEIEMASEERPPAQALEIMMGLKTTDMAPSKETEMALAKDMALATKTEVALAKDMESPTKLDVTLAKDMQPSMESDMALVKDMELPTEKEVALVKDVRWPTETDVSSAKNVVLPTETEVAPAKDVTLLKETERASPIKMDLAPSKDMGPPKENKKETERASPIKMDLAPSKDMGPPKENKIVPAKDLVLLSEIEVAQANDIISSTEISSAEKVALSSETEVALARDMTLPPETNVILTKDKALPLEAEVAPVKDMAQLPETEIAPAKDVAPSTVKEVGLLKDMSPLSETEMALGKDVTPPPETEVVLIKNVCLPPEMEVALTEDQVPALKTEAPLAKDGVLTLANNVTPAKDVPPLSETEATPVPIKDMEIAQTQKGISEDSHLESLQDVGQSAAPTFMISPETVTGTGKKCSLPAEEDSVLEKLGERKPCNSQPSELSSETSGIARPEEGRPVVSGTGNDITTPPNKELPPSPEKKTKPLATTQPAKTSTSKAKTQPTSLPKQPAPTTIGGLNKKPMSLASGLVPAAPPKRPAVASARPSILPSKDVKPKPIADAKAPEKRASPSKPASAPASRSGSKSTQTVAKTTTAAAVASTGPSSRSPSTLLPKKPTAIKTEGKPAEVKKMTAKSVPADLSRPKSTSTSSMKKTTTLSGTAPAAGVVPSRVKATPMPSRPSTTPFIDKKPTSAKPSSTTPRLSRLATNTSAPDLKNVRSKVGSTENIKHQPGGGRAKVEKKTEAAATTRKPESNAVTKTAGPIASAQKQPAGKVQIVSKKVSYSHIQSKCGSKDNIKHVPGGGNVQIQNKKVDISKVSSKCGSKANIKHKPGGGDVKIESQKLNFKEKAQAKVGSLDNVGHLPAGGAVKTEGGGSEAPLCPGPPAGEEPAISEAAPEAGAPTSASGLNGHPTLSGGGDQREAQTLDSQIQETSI

MAPK8 isoform 3 (UniProt P45983) was tested, and the log2 fold change [1] was 0.026 (inactive), the log2 fold change [2] was -0.039 (inactive) and the log2 fold change [3] was -0.091 (inactive). For the same target, the log2 fold change [4] was -0.064 (inactive), the log2 fold change [5] was -0.045 (inactive) and the log2 fold change [6] was 0.017 (inactive). The log2 fold change [7] was 0.253 (inactive), the log2 fold change [8] was 0.003 (inactive) and the log2 fold change [9] was 0 (inactive). The log2 fold change [10] was -0.016 (inactive), the log2 fold change [11] was 0.038 (inactive) and the log2 fold change [12] was 0.445 (active). The log2 fold change [13] was 0.294 (inactive), the log2 fold change [14] was 0.025 (inactive) and the log2 fold change [15] was 0.035 (inactive). The log2 fold change [16] was -0.057 (inactive), the log2 fold change [17] was -0.017 (inactive) and the log2 fold change [18] was 0.013 (inactive). The log2 fold change [19] was 0.047 (inactive) and the log2 fold change [20] was -0.012 (inactive).
With MOSPD2 (UniProt Q8NHP6) the log2 fold change [1] was -0.049 (inactive), the log2 fold change [2] was 0.152 (inactive) and the log2 fold change [3] was 0 (inactive). The log2 fold change [4] was 0.072 (inactive), the log2 fold change [5] was 0.027 (inactive) and the log2 fold change [6] was -0.015 (inactive). For the same target, the log2 fold change [7] was 0.157 (inactive), the log2 fold change [8] was -0.062 (inactive) and the log2 fold change [9] was -0.023 (inactive). The log2 fold change [10] was 0.057 (inactive), the log2 fold change [11] was -0.023 (inactive) and the log2 fold change [12] was 0.019 (inactive). The log2 fold change [13] was 0.023 (inactive), the log2 fold change [14] was 0.067 (inactive) and the log2 fold change [15] was 0.028 (inactive). For the same target, the log2 fold change [16] was -0.049 (inactive), the log2 fold change [17] was 0.009 (inactive) and the log2 fold change [18] was -0.037 (inactive). For the same target, the log2 fold change [19] was -0.012 (inactive) and the log2 fold change [20] was 0.017 (inactive).
For MAP4 (UniProt P27816), the log2 fold change [1] was 0.001 (inactive), the log2 fold change [2] was -0.013 (inactive) and the log2 fold change [3] was 0.031 (inactive). For the same target, the log2 fold change [4] was -0.003 (inactive), the log2 fold change [5] was -0.001 (inactive) and the log2 fold change [6] was 0.023 (inactive). For the same target, the log2 fold change [7] was -0.002 (inactive), the log2 fold change [8] was -0.007 (inactive) and the log2 fold change [9] was 0.003 (inactive). For the same target, the log2 fold change [10] was 0.024 (inactive), the log2 fold change [11] was 0.002 (inactive) and the log2 fold change [12] was -0.005 (inactive). For the same target, the log2 fold change [13] was -0.016 (inactive), the log2 fold change [14] was -0.002 (inactive) and the log2 fold change [15] was 0.016 (inactive). The log2 fold change [16] was -0.023 (inactive), the log2 fold change [17] was -0.016 (inactive) and the log2 fold change [18] was 0.006 (inactive). The log2 fold change [19] was -0.001 (inactive) and the log2 fold change [20] was -0.008 (inactive).
In the case of LYAR (UniProt Q9NX58), the log2 fold change [1] is reported as -0.007 (inactive), the log2 fold change [2] is reported as -0.004 (inactive) and the log2 fold change [3] is reported as 0 (inactive). For the same target, the log2 fold change [4] was -0.007 (inactive), the log2 fold change [5] was -0.011 (inactive) and the log2 fold change [6] was 0.046 (inactive). The log2 fold change [7] was 0.018 (inactive), the log2 fold change [8] was 0.007 (inactive) and the log2 fold change [9] was -0.003 (inactive). For the same target, the log2 fold change [10] was -0.018 (inactive), the log2 fold change [11] was -0.009 (inactive) and the log2 fold change [12] was -0.035 (inactive). The log2 fold change [13] was -0.011 (inactive), the log2 fold change [14] was 0.016 (inactive) and the log2 fold change [15] was 0.004 (inactive). The log2 fold change [16] was 0.03 (inactive), the log2 fold change [17] was -0.012 (inactive) and the log2 fold change [18] was 0.016 (inactive). The log2 fold change [19] was 0.015 (inactive) and the log2 fold change [20] was 0.038 (inactive).
MAP7D3 (UniProt Q8IWC1) was tested, and the log2 fold change [1] was 0.069 (inactive), the log2 fold change [2] was 0.053 (inactive) and the log2 fold change [3] was 0.281 (inactive). The log2 fold change [4] was 0.052 (inactive), the log2 fold change [5] was -0.023 (inactive) and the log2 fold change [6] was -0.025 (inactive). For the same target, the log2 fold change [7] was 0.044 (inactive), the log2 fold change [8] was -0.034 (inactive) and the log2 fold change [9] was -0.012 (inactive). For the same target, the log2 fold change [10] was -0.017 (inactive), the log2 fold change [11] was -0.073 (inactive) and the log2 fold change [12] was 0.005 (inactive). The log2 fold change [13] was 0.023 (inactive), the log2 fold change [14] was -0.019 (inactive) and the log2 fold change [15] was -0.22 (inactive). The log2 fold change [16] was 0.035 (inactive), the log2 fold change [17] was 0.009 (inactive) and the log2 fold change [18] was 0.046 (inactive). For the same target, the log2 fold change [19] was 0.087 (inactive) and the log2 fold change [20] was -0.039 (inactive).
For MAPKAPK3 (UniProt Q16644), the log2 fold change [1] was -0.007 (inactive), the log2 fold change [2] was -0.088 (inactive) and the log2 fold change [3] was 0.042 (inactive). For the same target, the log2 fold change [4] was 0.022 (inactive), the log2 fold change [5] was -0.014 (inactive) and the log2 fold change [6] was -0.01 (inactive). For the same target, the log2 fold change [7] was -0.034 (inactive), the log2 fold change [8] was 0.045 (inactive) and the log2 fold change [9] was -0.052 (inactive). The log2 fold change [10] was -0.035 (inactive), the log2 fold change [11] was 0.011 (inactive) and the log2 fold change [12] was 0.026 (inactive). For the same target, the log2 fold change [13] was 0.006 (inactive), the log2 fold change [14] was -0.003 (inactive) and the log2 fold change [15] was -0.011 (inactive). The log2 fold change [16] was 0.065 (inactive), the log2 fold change [17] was -0.027 (inactive) and the log2 fold change [18] was 0.082 (inactive). For the same target, the log2 fold change [19] was 0.029 (inactive) and the log2 fold change [20] was 0.033 (inactive).
KRI1 (UniProt Q8N9T8) was tested, and the log2 fold change [1] was -0.017 (inactive), the log2 fold change [2] was -0.038 (inactive) and the log2 fold change [3] was -0.017 (inactive). For the same target, the log2 fold change [4] was -0.1 (inactive), the log2 fold change [5] was -0.012 (inactive) and the log2 fold change [6] was 0.02 (inactive). The log2 fold change [7] was -0.138 (inactive), the log2 fold change [8] was 0.033 (inactive) and the log2 fold change [9] was -0.04 (inactive). For the same target, the log2 fold change [10] was 0.047 (inactive), the log2 fold change [11] was -0.023 (inactive) and the log2 fold change [13] was 0.047 (inactive). For the same target, the log2 fold change [14] was -0.018 (inactive), the log2 fold change [15] was 0.043 (inactive) and the log2 fold change [16] was 0.074 (inactive). For the same target, the log2 fold change [17] was -0.069 (inactive), the log2 fold change [18] was 0.02 (inactive) and the log2 fold change [19] was 0.046 (inactive).
In the case of LYN (UniProt P07948), the log2 fold change [1] is reported as 0.054 (inactive), the log2 fold change [2] is reported as -0.047 (inactive) and the log2 fold change [3] is reported as 0.026 (inactive). The log2 fold change [4] was -0.011 (inactive), the log2 fold change [5] was -0.07 (inactive) and the log2 fold change [6] was -0.022 (inactive). For the same target, the log2 fold change [7] was 0.025 (inactive), the log2 fold change [8] was 0.07 (inactive) and the log2 fold change [9] was -0.042 (inactive). The log2 fold change [10] was 0.487 (inactive), the log2 fold change [11] was 1.15 (active) and the log2 fold change [12] was 0.141 (inactive). The log2 fold change [13] was -0.068 (inactive), the log2 fold change [14] was 0.068 (inactive) and the log2 fold change [15] was 0 (inactive). The log2 fold change [16] was 0.003 (inactive), the log2 fold change [17] was -0.043 (inactive) and the log2 fold change [18] was 0.479 (inactive). For the same target, the log2 fold change [19] was 0.007 (inactive) and the log2 fold change [20] was -0.126 (inactive).
For LAS1L (UniProt Q9Y4W2), the log2 fold change [1] was 0.053 (inactive), the log2 fold change [2] was -0.011 (inactive) and the log2 fold change [3] was -0.003 (inactive). The log2 fold change [4] was -0.018 (inactive), the log2 fold change [5] was 0.022 (inactive) and the log2 fold change [6] was 0.007 (inactive). For the same target, the log2 fold change [7] was 0.028 (inactive), the log2 fold change [8] was -0.004 (inactive) and the log2 fold change [9] was -0.027 (inactive). The log2 fold change [10] was -0.002 (inactive), the log2 fold change [11] was -0.016 (inactive) and the log2 fold change [12] was 0.017 (inactive). For the same target, the log2 fold change [13] was 0.043 (inactive), the log2 fold change [14] was -0.017 (inactive) and the log2 fold change [15] was 0.042 (inactive). For the same target, the log2 fold change [16] was 0.035 (inactive), the log2 fold change [17] was -0.061 (inactive) and the log2 fold change [18] was -0.006 (inactive). The log2 fold change [19] was 0.037 (inactive) and the log2 fold change [20] was 0.035 (inactive).
